Results from the supplement of paper PMC11417369.
In all, about 25,000 sequences were measured (“ln(normalized median fluorescence intensity)”: median about 9.7, highest 2% from about 11 on). The full list was thinned out, with the highest values kept by preference.

tested on: PfAP2-HC AP2 domain (GST-tagged); assay: gcPBM binding intensity (ln(normalized median fluorescence intensity)); higher = stronger DNA binding
Summary of the method: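 GST-tagged P. falciparum DNA-binding domains produced in E. coli were incubated for 1 h on an Agilent 4 × 180k array of primer-extended double-stranded 36-bp intergenic genomic probes with negative controls. Binding intensity is the highest Masliner-normalised natural-log median intensity across replicate spots of either probe orientation, with bound protein detected by Alexa488 anti-GST antibody at 488 nm.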

| Sequence | gcPBM binding intensity (ln) |
| --- | --- |
| TATACACGCGGACACACACACACACGCAAAAAAAAA [CACACA_site6377] | 10.5 |
| ATAATATATGAAAAAACGATTTTTTCATTTTAAATA [XGTACX_negctrl_site146] | 9.51 |
| ACATTCTATACATACACACCCACACCCAAAAAAAAA [CACACA_site863] | 10 |
| AACAAAAATGAAAAAACACACATAACATATATAAAT [CACACA_site740] | 10.1 |
| TCATTCATAAAAATAACACACAAAAAAAAAAAAAAA [CACACA_site1800] | 9.62 |
| ATCAAAAGAAAACACACACACATACATATATATATA [CACACA_site3795] | 11.1 |
| AAAAAAGAAAAAAGGACACACATAAATATACACCCG [CACACA_site5590] | 10.2 |
| AAATTCCACGAACACACACACATATAAATAAATAAA [CACACA_site6697] | 10.6 |
| AAAAAACACGCACATACACACAAAAATGTTATAAAT [CACACA_site6188] | 10.2 |
| CTTATAATATTACGGGTGCTATAAATACATTATATT | 9.72 |
| AACATAATTAAAAATTGTACAGAATTTCAATCGAAA [XGTACX_site7542] | 9.62 |
| ATGCATATATTTATGTGTACATATATTTGTAGGGGG [XGTACX_site6063] | 11.2 |
| ATTTTTTCTTTTCGATGTACCCTTCTTATTCTTTAT [XGTACX_site3782] | 10.1 |
| CACACCACCAACAAAAGTACATACATATATATATAT [XGTACX_site5781] | 9.82 |
| TACATGAATATATAAAGAAAAAAAAAAAAACACACA [XGTACX_negctrl_site350] | 9.79 |
| CACCCACCCAGACACACACACACAAAAAAAAAAAGA [CACACA_site499] | 11.2 |
| TACACAAACAGACACACACACACACGCGCACAAAAA [CACACA_site7192] | 11 |
| GATTTATACAAATATGTACACACTAAATATATATTA [CACACA_site455] | 9.83 |
| ATGTATATGATTAAATGTACGTAAACAAATTTGTAA [XGTACX_site8174] | 9.81 |

| Sequence | gcPBM binding intensity (ln) |
| --- | --- |
| TATTTATATTTATATACACACATACATATTTATATT [CACACA_site6535] | 9.93 |
| AAAAAAAAAAAGCACACACACATATGAGTATATATA [CACACA_site4683] | 10.3 |
| TTATTTTACTTTTATGCAACTAAAAATATTGCTATA [XGTACX_negctrl_site277] | 9.6 |
| TGGGAGCACAGACACACACACACACCGATATATATA [CACACA_site8001] | 11.3 |
| AAACTTGACGGACACACACACACATATATAAAAAAA [CACACA_site4577] | 11.6 |
| CACGCGCACCAACACACACACACACCCATATATATA [CACACA_site2204] | 11.1 |
| ATAAATATAGGACACACACACATATTATATATATAT [CACACA_site5658] | 10.5 |
| AAAAAAAAAAAAAATACACACACACCGATATATATA [CACACA_site8142] | 10.6 |
| AAATTGAGACAACAGGTGCATATAAATATACAGTGT [GTGCAC_site9634] | 9.79 |
| ATTTATTTTTTACATTGTACATATTTATTCCTTTTA [XGTACX_site8028] | 9.95 |
| TTTTTTTTTTTTCTGTGTACATATATAATATATATA [XGTACX_site1592] | 9.7 |
| TTTAAATAAAAATGGAGTACTCTAAAAAAAAAAAAA [XGTACX_site1233] | 9.37 |
| TAATAAATCAAATGCACACACACAAAAAAAAAAAAA [CACACA_site161] | 10.3 |
| GAAATAAATATATATGCATGTACTTTAATATTATTA [TGCATGCA_site904] | 9.66 |
| ATATATATTTATAATCGTACGTACCTAACAATACAA [XGTACX_site4510] | 9.62 |
| GATACAGATGGACACACACACATACATAAATACATA [CACACA_site5833] | 11.3 |
| CTTATATTAAAACACACACACGCACAAAACAGAAAT [CACACA_site1462] | 11 |
| TACATATTTATATACACACACACACGGATATTTATA [CACACA_site7239] | 11 |
| AGAAAATACACGCATACACACACACCCACCCACATA [CACACA_site8115] | 11.3 |

| Sequence | gcPBM binding intensity (ln) |
| --- | --- |
| TATATAAACACGTACACACACATATCTGTATTTATA [CACACA_site5858] | 10.4 |
| AATATTGTATATAATAAACACACAATATTAAAAATA [CACACA_site8262] | 10.1 |
| TAAGATATAAAAAATGTGCACATTAAAGTATTAATT | 9.86 |
| AAAAAAAAAAAAAACACACACACAAATACAAATACA [CACACA_site414] | 11.5 |
| TAAATAAATTTATACACACACACACCCATATATATA [CACACA_site849] | 10.9 |
| AAAAAAAAAAAAGAAACACACATATATATATATATA [CACACA_site140] | 9.68 |
| TAACTTAAATAATACATACACACATGTACATACAGA [CACACA_site1594] | 10.2 |
| TATTAAATTATATAGACACACATTATATATATATAT [CACACA_site4345] | 9.78 |
| CAATATATTTGATTTACACACTTACAATGTATATAA [CACACA_site2994] | 9.55 |
| AAAAAAAAAAAAAAAACACACACAACACCCATACCT [CACACA_site9208] | 10.4 |
| CTTATATTTAGACACACACACAATAAAATGAAAAAA [CACACA_site1031] | 10.3 |
| ATTTGGCAGAAACACACACACACACCCACCCACATA [CACACA_site589] | 10.5 |
| CATTTACATGCCAACATGCACTGAACAATCTTTATA [GTGCAC_site9797] | 9.68 |
| AGTATACACGAACACACACACACATATATAAATATA [CACACA_site6913] | 10.7 |
| GCATCTCATTTGTGATGTACTATATTATCCGTTTTT [XGTACX_site7576] | 9.71 |
| AAATTATTTCCGTGTACACATAAATATATATTTTAT [CACACA_site5121] | 9.89 |
| TGAACACAGACAAATACACACAAAAAAAATAAATAA [CACACA_site4298] | 10 |
| TATAACTTTTTTAATACACACAAATATTTATTTATA [CACACA_site7425] | 9.61 |
| AGTAACAAAAGAAAAAAATATGCAAACATATATATA [XGTACX_negctrl_site468] | 9.65 |
